In the supplement of paper PMC10849652 one finds log2 fold change data, which are given here for 39 targets.

Of roughly 7,900 targets only a part is listed; those with a hit were picked by preference. About 0.6% of all pairs of compound and target were hits. Unmarked numbers belong to inactive results.

UniProt Q9HAN9, sequence (Q9HAN9 whole entry, looked up): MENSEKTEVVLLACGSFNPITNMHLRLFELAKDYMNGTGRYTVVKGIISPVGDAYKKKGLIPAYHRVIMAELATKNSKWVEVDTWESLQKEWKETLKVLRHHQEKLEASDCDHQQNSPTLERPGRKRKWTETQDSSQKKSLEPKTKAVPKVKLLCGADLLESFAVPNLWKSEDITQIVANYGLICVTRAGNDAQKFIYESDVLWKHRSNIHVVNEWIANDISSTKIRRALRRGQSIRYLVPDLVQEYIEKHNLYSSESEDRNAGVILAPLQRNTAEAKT
UniProt Q9UI09, sequence (Q9UI09 whole entry, looked up): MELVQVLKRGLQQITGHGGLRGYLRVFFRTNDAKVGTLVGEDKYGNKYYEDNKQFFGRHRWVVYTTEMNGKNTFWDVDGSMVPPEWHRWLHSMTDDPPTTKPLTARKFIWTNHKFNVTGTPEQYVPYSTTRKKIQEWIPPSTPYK
UniProt Q9Y314, sequence (Q9Y314 whole entry, looked up): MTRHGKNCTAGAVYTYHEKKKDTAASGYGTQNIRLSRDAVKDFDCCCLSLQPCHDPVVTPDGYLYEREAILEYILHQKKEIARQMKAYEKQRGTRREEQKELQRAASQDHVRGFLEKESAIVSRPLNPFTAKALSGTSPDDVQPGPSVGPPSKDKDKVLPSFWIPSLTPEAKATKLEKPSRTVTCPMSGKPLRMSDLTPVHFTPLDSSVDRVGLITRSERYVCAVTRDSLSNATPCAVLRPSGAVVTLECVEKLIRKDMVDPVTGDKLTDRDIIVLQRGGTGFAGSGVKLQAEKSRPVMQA
UniProt Q9BUB5, sequence (Q9BUB5 whole entry, looked up): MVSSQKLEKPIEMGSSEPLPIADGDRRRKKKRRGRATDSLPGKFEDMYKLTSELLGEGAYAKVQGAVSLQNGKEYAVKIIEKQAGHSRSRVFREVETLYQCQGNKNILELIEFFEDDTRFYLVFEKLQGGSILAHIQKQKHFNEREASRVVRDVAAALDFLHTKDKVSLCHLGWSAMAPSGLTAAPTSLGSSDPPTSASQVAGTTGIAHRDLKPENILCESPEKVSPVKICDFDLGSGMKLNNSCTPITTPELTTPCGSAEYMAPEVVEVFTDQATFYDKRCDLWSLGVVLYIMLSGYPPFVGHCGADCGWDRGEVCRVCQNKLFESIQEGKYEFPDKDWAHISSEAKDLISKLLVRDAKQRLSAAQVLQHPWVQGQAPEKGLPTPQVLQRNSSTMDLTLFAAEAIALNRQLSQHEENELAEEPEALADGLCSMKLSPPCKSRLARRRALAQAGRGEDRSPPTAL
UniProt Q9UBD5, sequence (Q9UBD5 whole entry, looked up): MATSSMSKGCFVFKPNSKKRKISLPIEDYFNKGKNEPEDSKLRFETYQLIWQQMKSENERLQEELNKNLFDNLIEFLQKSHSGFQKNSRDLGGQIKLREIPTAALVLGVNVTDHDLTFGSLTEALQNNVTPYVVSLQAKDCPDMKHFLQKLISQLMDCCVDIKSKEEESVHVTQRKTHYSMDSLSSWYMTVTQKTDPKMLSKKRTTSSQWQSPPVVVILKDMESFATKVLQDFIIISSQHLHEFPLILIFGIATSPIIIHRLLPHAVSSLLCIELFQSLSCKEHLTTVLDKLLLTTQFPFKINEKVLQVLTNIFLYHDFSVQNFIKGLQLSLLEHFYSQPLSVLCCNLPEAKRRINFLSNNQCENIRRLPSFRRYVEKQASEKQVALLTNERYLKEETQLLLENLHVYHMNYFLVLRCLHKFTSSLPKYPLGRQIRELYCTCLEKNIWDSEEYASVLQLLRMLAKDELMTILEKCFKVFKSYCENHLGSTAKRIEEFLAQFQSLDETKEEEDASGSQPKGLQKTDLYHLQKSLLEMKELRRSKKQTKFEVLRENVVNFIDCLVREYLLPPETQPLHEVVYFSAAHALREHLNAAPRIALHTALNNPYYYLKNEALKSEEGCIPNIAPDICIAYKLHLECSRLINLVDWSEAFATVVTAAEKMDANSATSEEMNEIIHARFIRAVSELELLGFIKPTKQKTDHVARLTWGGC
UniProt Q14978, sequence (Q14978 whole entry, looked up): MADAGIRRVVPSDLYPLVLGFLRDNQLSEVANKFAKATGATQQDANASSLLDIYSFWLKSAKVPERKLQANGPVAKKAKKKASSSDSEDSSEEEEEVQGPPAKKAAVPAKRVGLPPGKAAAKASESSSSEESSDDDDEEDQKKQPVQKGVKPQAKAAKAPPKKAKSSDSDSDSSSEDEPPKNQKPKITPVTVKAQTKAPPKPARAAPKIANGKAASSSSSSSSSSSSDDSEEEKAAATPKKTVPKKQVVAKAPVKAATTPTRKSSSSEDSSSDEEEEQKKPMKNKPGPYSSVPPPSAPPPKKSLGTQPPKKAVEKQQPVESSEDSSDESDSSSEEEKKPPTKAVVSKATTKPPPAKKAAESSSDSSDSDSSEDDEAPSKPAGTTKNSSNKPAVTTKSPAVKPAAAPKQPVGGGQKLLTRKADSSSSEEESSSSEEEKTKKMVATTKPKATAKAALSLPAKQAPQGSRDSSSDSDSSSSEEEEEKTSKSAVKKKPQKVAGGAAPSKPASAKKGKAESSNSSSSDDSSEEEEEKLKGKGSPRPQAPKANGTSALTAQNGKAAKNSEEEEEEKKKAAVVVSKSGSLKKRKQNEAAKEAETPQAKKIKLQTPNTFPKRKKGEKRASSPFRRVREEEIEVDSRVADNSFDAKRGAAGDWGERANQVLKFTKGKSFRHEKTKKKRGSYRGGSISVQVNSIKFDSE
UniProt Q92621, sequence (Q92621 whole entry, looked up): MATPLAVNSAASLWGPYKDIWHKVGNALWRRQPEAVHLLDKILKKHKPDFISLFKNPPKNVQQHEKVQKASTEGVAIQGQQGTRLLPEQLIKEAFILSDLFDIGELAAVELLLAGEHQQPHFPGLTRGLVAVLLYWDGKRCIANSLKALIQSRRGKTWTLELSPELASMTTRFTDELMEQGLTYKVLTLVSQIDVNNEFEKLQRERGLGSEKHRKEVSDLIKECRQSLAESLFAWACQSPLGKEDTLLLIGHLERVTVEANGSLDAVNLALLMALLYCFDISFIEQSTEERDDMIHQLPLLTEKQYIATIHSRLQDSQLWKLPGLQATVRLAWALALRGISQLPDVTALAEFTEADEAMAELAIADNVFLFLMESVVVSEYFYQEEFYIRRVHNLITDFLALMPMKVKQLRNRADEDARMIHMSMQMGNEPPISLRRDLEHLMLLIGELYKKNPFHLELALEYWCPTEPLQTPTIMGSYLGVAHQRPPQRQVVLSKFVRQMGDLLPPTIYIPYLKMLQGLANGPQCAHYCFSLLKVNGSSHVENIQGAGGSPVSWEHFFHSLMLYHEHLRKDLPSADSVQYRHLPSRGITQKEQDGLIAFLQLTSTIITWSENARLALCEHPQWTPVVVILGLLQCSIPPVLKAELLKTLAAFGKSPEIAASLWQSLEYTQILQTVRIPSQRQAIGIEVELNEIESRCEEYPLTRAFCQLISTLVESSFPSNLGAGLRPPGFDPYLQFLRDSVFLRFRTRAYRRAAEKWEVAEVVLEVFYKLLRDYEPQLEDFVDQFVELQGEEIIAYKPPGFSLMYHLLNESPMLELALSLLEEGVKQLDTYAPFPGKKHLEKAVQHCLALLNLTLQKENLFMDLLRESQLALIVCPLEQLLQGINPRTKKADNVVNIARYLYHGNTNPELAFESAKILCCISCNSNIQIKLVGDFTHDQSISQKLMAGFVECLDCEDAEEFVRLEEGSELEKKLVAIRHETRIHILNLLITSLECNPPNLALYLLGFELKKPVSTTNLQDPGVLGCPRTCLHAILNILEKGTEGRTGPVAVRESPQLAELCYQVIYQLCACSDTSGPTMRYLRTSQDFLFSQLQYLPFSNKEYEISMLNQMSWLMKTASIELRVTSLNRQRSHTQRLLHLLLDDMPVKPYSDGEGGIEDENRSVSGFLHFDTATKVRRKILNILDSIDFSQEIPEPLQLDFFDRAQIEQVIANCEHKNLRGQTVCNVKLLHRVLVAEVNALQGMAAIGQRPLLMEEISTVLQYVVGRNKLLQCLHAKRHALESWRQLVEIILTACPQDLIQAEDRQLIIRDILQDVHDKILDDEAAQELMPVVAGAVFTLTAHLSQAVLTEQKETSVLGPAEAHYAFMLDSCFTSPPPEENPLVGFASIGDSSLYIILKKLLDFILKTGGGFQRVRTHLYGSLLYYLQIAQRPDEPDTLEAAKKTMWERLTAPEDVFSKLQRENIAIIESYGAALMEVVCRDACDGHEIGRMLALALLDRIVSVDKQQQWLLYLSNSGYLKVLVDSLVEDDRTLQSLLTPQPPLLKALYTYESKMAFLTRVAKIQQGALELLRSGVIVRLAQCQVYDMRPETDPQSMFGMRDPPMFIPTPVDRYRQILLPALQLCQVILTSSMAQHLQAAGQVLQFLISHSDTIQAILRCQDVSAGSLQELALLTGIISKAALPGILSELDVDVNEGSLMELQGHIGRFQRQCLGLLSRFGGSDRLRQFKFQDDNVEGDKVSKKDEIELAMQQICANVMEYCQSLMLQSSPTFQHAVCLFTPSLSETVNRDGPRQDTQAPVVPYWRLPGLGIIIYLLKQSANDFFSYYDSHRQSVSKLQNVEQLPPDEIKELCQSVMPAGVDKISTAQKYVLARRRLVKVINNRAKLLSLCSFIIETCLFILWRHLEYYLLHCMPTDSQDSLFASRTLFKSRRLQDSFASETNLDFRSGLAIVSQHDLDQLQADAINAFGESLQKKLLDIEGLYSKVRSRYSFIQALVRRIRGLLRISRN
UniProt Q9ULX3, sequence (Q9ULX3 whole entry, looked up): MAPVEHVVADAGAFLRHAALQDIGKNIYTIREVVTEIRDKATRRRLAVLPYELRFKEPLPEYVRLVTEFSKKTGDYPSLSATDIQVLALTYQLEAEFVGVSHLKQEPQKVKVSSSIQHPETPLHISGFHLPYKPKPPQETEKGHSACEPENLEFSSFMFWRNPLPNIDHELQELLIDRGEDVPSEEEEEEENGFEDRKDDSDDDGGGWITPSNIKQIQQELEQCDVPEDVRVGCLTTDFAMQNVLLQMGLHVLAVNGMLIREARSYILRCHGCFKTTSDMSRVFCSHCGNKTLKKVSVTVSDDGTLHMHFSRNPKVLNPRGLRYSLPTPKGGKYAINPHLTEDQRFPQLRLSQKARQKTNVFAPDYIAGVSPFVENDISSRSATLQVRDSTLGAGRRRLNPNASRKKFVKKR

Compound in the first assay: NCC(=O)Nc1ccc(-n2nc(C(F)(F)F)cc2-c2ccc3c(ccc4ccccc43)c2)cc1
Briefly: log2 fold change, soluble protein after heating vs DMSO (PISA); higher = thermal stabilisation; K562 cells, 10 uM, 30 min; active = over 0.2 and 3.5 SD of the protein, either way, in both replicates (recomputed). Summed up:
(§1)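 K562 cells at 2×10^6 cells/mL were given 10 μM compound for 30 min. Aliquots then went through 3 min of heating across 48°C-58°C, were pooled, and were extracted in PBS with 0.5% NP-40 at 4°C, and the supernatant after 21,000xg for 90 min was quantified by TMTpro 16plex LC-MS/MS with channel sums equalised. Thermal stability relative to control samples, from duplicates, is given as log2 fold change.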
On to NFATC2 (UniProt Q13469), for which the log2 fold change was -0.075.

On to MRPS18B (UniProt Q9Y676), for which the log2 fold change is 0.105.

PACS1 (UniProt Q6VY07): the log2 fold change was -0.01.

NUP205 (UniProt Q92621): the log2 fold change is -0.1.

For the target NA, A0A0B4J2A0, the log2 fold change is 0.031.

As to OSBP (UniProt P22059), the log2 fold change was -0.036.

With MKNK1 (UniProt Q9BUB5), the log2 fold change was -0.059.

Regarding NMNAT1 (UniProt Q9HAN9), the log2 fold change is 0.081.

As for MRPS25 (UniProt P82663), the log2 fold change was 0.04.

As to NME1 isoform 2 (UniProt P15531), the log2 fold change was -0.003.

As to MRPL47 (UniProt Q9HD33), the log2 fold change is 0.057.

In the case of NDUFA12 (UniProt Q9UI09), the log2 fold change is -0.061.

Regarding MOV10 (UniProt Q9HCE1), the log2 fold change is 0.018.

As for MTHFD1, A0A384N5Y3, the log2 fold change is -0.077.

For MRPS5 (UniProt P82675), the log2 fold change is 0.013.

NFATC2IP (UniProt Q8NCF5): the log2 fold change was -0.011.

For the target NOL11 (UniProt Q9H8H0), the log2 fold change was 0.038.

For the target NDUFA6 (UniProt P56556), the log2 fold change is -0.083.

On to OSBPL8 (UniProt Q9BZF1), for which the log2 fold change is 0.042.

Turning to NOSIP (UniProt Q9Y314), the log2 fold change was -0.121.

In the case of NR2C2 isoform 2 (UniProt P49116), the log2 fold change was -0.104.

As for NDUFB8 (UniProt O95169), the log2 fold change was 0.02.

As to NQO1 (UniProt P15559), the log2 fold change is -0.034.

Consider MSH2 (UniProt P43246), for which the log2 fold change was -0.138.

Take MT-ATP6 (UniProt P00846): the log2 fold change is 0.081.

As to MRPS2 (UniProt Q9Y399), the log2 fold change was 0.062.

Consider NOB1 (UniProt Q9ULX3), for which the log2 fold change is -0.021.

MPP1 (UniProt Q00013): the log2 fold change is -0.067.

For the target NUCKS1 (UniProt Q9H1E3), the log2 fold change is 0.04.

For the target ORC3 isoform 2 (UniProt Q9UBD5), the log2 fold change was -0.142.

Turning to NOLC1 isoform 2 (UniProt Q14978), the log2 fold change was 0.014.

Consider NEDD4 isoform 4 (UniProt P46934), for which the log2 fold change is -0.074.

Turning to MRPS22 (UniProt P82650), the log2 fold change was 0.006.

MSTO1 (UniProt Q9BUK6): the log2 fold change was -0.059.

Regarding NCAPD2 (UniProt Q15021), the log2 fold change was -0.045.

As for MYL12B (UniProt O14950), the log2 fold change was 0.055.

Regarding NEU1 (UniProt Q99519), the log2 fold change is -0.057.

Take NA, A0A096LPI6: the log2 fold change was 0.016.

For the target MRPS33 (UniProt Q9Y291), the log2 fold change is 0.046.

Compound in another assay: Nc1ccccc1NC(=O)c1ccc(CNC(=O)OCc2cccnc2)cc1 [entinostat]
The assay is described as above. The method, boiled down: as §1
As to NFATC2 (UniProt Q13469), the log2 fold change is 0.147.

With MRPS18B (UniProt Q9Y676), the log2 fold change was -0.047.

Turning to PACS1 (UniProt Q6VY07), the log2 fold change is 0.004.

In the case of NUP205 (UniProt Q92621), the log2 fold change was 0.017.

For the target NA, A0A0B4J2A0, the log2 fold change is 0.029.

With OSBP (UniProt P22059), the log2 fold change was 0.024.

As for MKNK1 (UniProt Q9BUB5), the log2 fold change was -0.026.

For NMNAT1 (UniProt Q9HAN9), the log2 fold change is 0.002.

Regarding MRPS25 (UniProt P82663), the log2 fold change was 0.021.

For NME1 isoform 2 (UniProt P15531), the log2 fold change was -0.064.

Consider MRPL47 (UniProt Q9HD33), for which the log2 fold change is 0.028.

For NDUFA12 (UniProt Q9UI09), the log2 fold change is 0.04.

In the case of MOV10 (UniProt Q9HCE1), the log2 fold change was 0.016.

For the target MTHFD1, A0A384N5Y3, the log2 fold change is -0.059.

MRPS5 (UniProt P82675): the log2 fold change is 0.

With NFATC2IP (UniProt Q8NCF5), the log2 fold change is 0.035.

NOL11 (UniProt Q9H8H0): the log2 fold change is -0.019.

Regarding NDUFA6 (UniProt P56556), the log2 fold change is 0.056.

Take OSBPL8 (UniProt Q9BZF1): the log2 fold change was 0.012.

Consider NOSIP (UniProt Q9Y314), for which the log2 fold change was 0.16.

Turning to NR2C2 isoform 2 (UniProt P49116), the log2 fold change is -0.02.

For NDUFB8 (UniProt O95169), the log2 fold change is 0.113.

With NQO1 (UniProt P15559), the log2 fold change was -0.013.

On to MSH2 (UniProt P43246), for which the log2 fold change is 0.074.

Consider MT-ATP6 (UniProt P00846), for which the log2 fold change was -0.018.

Consider MRPS2 (UniProt Q9Y399), for which the log2 fold change was 0.034.

In the case of NOB1 (UniProt Q9ULX3), the log2 fold change was 0.047.

MPP1 (UniProt Q00013): the log2 fold change is 0.047.

Take NUCKS1 (UniProt Q9H1E3): the log2 fold change was -0.01.

For ORC3 isoform 2 (UniProt Q9UBD5), the log2 fold change is -0.004.

Regarding NOLC1 isoform 2 (UniProt Q14978), the log2 fold change is -0.043.

Turning to NEDD4 isoform 4 (UniProt P46934), the log2 fold change was 0.029.

Turning to MRPS22 (UniProt P82650), the log2 fold change is 0.027.

Consider MSTO1 (UniProt Q9BUK6), for which the log2 fold change was -0.005.

Consider NCAPD2 (UniProt Q15021), for which the log2 fold change was 0.084.

Turning to MYL12B (UniProt O14950), the log2 fold change was 0.029.

In the case of NEU1 (UniProt Q99519), the log2 fold change is 0.003.

For NA, A0A096LPI6, the log2 fold change is -0.006.

As to MRPS33 (UniProt Q9Y291), the log2 fold change is 0.
